Source: PubChem BioAssay (several laboratories)
IDE cell inh = inhibitors of human insulin-degrading enzyme in cells | P14735 | HEK cells, FAbetaB cleavage, fluorescence polarization | inhibition, % at 5.59 µM | actives 0.41% (n = 320,000) | AID 434962;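 active means percent inhibition above the average of all tested compounds plus 3 SD, set per screening campaign, cut at about 16% in these data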;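 further: IDE supplied by intact live HEK cells; FP after avidin binding of uncleaved biotin substrate so inhibition keeps polarization high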
Target sequence (P14735 whole entry, looked up): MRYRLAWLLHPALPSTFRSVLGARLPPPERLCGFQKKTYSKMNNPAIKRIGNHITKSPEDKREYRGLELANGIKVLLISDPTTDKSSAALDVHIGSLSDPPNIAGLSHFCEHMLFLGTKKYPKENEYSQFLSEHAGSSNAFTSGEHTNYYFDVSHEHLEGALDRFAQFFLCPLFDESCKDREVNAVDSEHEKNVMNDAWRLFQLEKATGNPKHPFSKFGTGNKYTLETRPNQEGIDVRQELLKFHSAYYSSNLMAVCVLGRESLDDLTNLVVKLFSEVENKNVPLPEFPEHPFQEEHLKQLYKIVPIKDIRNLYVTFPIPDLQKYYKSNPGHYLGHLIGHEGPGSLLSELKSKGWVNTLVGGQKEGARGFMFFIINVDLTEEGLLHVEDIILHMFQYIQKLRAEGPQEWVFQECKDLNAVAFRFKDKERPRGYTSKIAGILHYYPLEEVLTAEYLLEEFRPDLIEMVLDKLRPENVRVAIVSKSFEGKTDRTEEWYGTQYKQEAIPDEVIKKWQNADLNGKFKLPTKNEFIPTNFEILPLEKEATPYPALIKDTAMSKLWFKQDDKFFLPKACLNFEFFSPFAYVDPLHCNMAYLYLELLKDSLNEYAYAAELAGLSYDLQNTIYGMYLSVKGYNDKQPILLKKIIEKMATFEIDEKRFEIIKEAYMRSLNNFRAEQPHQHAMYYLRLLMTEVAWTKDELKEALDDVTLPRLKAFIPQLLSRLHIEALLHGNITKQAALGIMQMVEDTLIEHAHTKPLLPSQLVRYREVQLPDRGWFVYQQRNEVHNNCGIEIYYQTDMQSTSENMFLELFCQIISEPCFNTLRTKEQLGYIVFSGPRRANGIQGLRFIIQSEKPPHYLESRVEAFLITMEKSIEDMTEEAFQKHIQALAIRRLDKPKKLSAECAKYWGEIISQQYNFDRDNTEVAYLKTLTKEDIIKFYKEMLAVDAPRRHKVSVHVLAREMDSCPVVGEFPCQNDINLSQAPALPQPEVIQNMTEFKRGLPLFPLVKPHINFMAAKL
Myeloid diff 2 = compounds promoting myeloid differentiation; AID 624256; ER-HoxA9 myeloid progenitors, lysozyme-GFP differentiation, flow cytometry; actives 1% (n = 360,000); calls only at 10 µM;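 active means normalized GFP-positive differentiation at or above the plate's own cutoff, the solvent-only control mean plus 3 SD; inconclusive means no clear call, values can overlap the other calls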;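 further: cells exposed to compound for four days before flow analysis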
CRFBP-R2 agonist = agonists of human CRF-binding protein/CRF-R2 receptor complex; actives 0.46% (n = 350,000); activation, % at 13.2 µM; AID 588473; HEK293 CRF-R2/CRF-BP, calcium dye fluorescence (FLIPR); percent of saturating CRF peptide response;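 active means activation of at least 50%, plus an integration ratio under a set limit after plate pattern correction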
CRFBP-R2 block = blocks CRF-induced signaling of the CRF-BP/CRF-R2 complex. HEK293 CRF-R2/CRF-BP, CRF-induced calcium fluorescence. AID 588475. inhibition, % at 11.8 µM. actives 0.59% (n = 350,000);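 active means inhibition of the ligand-induced calcium signal above about 50% at the single tested concentration, limit read from the data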
IDE cell activ = boosts human insulin-degrading enzyme activity in HEK cells. P14735. activation, % at 5.96 µM. FAbeta-B cleavage, fluorescence polarization; 0% vehicle, 100% cell-free pure enzyme wells. actives 0.073% (n = 340,000);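 active means activation above the mean of all tested compounds plus 3 SD, set per screening campaign, cut at about 17% in these data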
TPT1 inh = inhibitors of Candida albicans tRNA 2'-phosphotransferase TPT1 | recombinant caTPT1, FP RNA substrate dephosphorylation | inhibition, % at 5 µM | actives 0.81% (n = 300,000) | AID 1962;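 active means inhibition above the mean of all tested compounds plus 3 SD, set per screening campaign, cut at about 24% in these data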
IDE cell inh cf = confirmation of human insulin-degrading enzyme inhibitors in cells. shares compounds with IDE cell inh. HEK cells, FAbetaB cleavage, fluorescence polarization. inhibition, % at 5.59 µM. actives 51% (n = 1,200). AID 435028;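 active means mean inhibition across triplicate wells above the cutoff set by the earlier primary insulin-degrading enzyme screen, cut at about 16% in these data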
HEK293 tox = counter-screen for IDE inhibitors: cytotoxicity in HEK cells. shares compounds with IDE cell inh. HEK293 cytotoxicity, ATP luminescence. inhibition, % at 5.59 µM. actives 28% (n = 1,200). AID 449730; in the data active means inhibition above about 22%
Myeloid diff CP1 = promotes myeloid progenitor differentiation. actives 2% (n = 2,300). shares compounds with Myeloid diff 2. AID 651706. calls only. ER-HoxA9 myeloid progenitors, GFP/Mac1 double-positive flow;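 active means share of green or green-and-red cells above 9 and 9% in run 1 or 4 and 3% in run 2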
GFP autofluor = counter-screen for myeloid differentiation promoters: compound fluorescence; shares compounds with Myeloid diff 2; ER-HoxA9 myeloid progenitors, no estrogen, GFP autofluorescence flow cytometry; vehicle wells 0%, positive control 100%; fluorescence response, % (no concentration beside the values); actives 7.4% (n = 2,300); AID 651707;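 active means over 5% cells positive for green fluorescent reporter, or over 2% positive for both it and APC stain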
Large screens that a line does not name were inactive (follow-up assays come after a bar, where shown). The list is not random: actives were taken first. Their share in the collection is about 2.6%.

Cc1ccc(OCC(=O)NCCNC(=O)c2cccnc2)cc1C	none
CC(=O)Nc1ccc(S(=O)(=O)N(C)Cc2cnn(C)c2)cc1	none
CC(=O)c1cc2c(C)c(C(=O)c3ccccc3)oc2cc1O	IDE cell inh 35 | IDE cell inh cf 87 | HEK293 tox inactive
CCCCOc1ccccc1C(=O)N(Cc1ccco1)C1CCS(=O)(=O)C1 (stereo not given)	none
O=C(CCNC(=O)c1ccc(Br)cc1)NC1CCCc2ccccc21 (stereo not given)	Myeloid diff 2 active | Myeloid diff CP1 active | GFP autofluor inactive
COc1ccccc1NC(=O)CSc1nnc(-c2ccco2)n1Cc1ccco1	none | Myeloid diff CP1 inactive | GFP autofluor inactive
CC(C)Oc1ccccc1C1NC(=O)CCC1[N+](=O)[O-] (stereo not given)	none | Myeloid diff CP1 inactive | GFP autofluor inactive
O=c1onc(-c2ccccc2)c2ccccc12	IDE cell inh 16 | IDE cell inh cf inactive | HEK293 tox inactive
O=C(NCC(=O)N1CC=C(c2ccccc2)CC1)c1ccc(OC(F)F)cc1	IDE cell inh 18 (no result: TPT1 inh) | IDE cell inh cf inactive | HEK293 tox 55 | Myeloid diff CP1 inactive | GFP autofluor inactive
Cc1nc(-c2ccccc2)sc1-c1ccn[nH]1	none
O=C(NC1CCN(Cc2ccccc2)CC1)C1CCCN(c2nnc(-n3cccc3)s2)C1 (stereo not given)	none | Myeloid diff CP1 inactive | GFP autofluor inactive
Cc1cccc(OCc2nnc(SCC(=O)Nc3ccc(C)c(Cl)c3)o2)c1	none
O=C1CC(SC(=S)C2CCCC2=O)C(=O)N1 (stereo not given)	none (no result: IDE cell inh, IDE cell activ, TPT1 inh)
CN(C)c1ccc(/C=C2\Oc3ccc(C#Cc4cccc(N)c4)cc3C2=O)cc1	IDE cell inh 44, CRFBP-R2 agonist 80 (no result: TPT1 inh) | IDE cell inh cf 49 | HEK293 tox inactive | Myeloid diff CP1 inactive | GFP autofluor 98
CN(C)C1=NCCN1CCc1ccc(F)cc1	none
COc1ccc(-c2cc3nc(C)cc(N4CCN(C(=O)c5cccnc5)CC4)n3n2)cc1	none (no result: IDE cell inh, IDE cell activ, TPT1 inh)
C[C@H]1CN([C@@H](C)CO)C(=O)CCCn2nncc2CO[C@@H]1CN(C)C(=O)NC1CCCCC1	none (no result: IDE cell inh, IDE cell activ, TPT1 inh)
COc1ccc(OCC(O)Cn2c(=N)n(Cc3ccccc3)c3ccccc32)cc1 (stereo not given)	none
Nc1c(C=C2C=CC(=O)C=C2)c(=O)nc2sc(CC(=O)N3CCCCC3)nn12	none
COc1ccc(-n2c(N)c(C(=O)NCc3ccco3)c3nc4ccccc4nc32)cc1OC	Myeloid diff 2 active | Myeloid diff CP1 inactive | GFP autofluor inactive
CCOC(=O)C1=C(CSc2nc(C)cc(C)c2C#N)OC(N)=C(C#N)C1c1cccs1 (stereo not given)	IDE cell inh 23 (no result: Myeloid diff 2, IDE cell activ) | IDE cell inh cf inactive | HEK293 tox inactive
CC(C)n1c(-c2ccccc2F)n[nH]c1=S	none | Myeloid diff CP1 inactive | GFP autofluor 85
C=CCc1c(C)[nH]c2c(OC)cccc2c1=S	none
Cc1ccc(C2=NN(S(C)(=O)=O)C(c3cccs3)C2)cc1 (stereo not given)	none | Myeloid diff CP1 inactive | GFP autofluor inactive
O=C1C(=O)N(CCc2c[nH]c3ccccc23)C(c2cccnc2)/C1=C(/O)c1ccccc1 (stereo not given)	none (no result: Myeloid diff 2, CRFBP-R2 agonist, CRFBP-R2 block, IDE cell activ)
COc1ccc(-c2ccc([C@H]3[C@@H]4C=CCC[C@@]4(C)C(=O)N3Cc3ccccc3)c(F)c2)cc1	none | Myeloid diff CP1 inactive | GFP autofluor inactive
NS(=O)(=O)c1ccc(NC(=O)CN2CCCc3ccccc32)cc1	Myeloid diff 2 active | Myeloid diff CP1 inactive | GFP autofluor inactive
Cc1cc(Cl)ccc1OC(C)C(=O)Nc1ccc(C(=O)Nc2ccccc2C(=O)O)cc1 (stereo not given)	none
CN1CCN(c2ccccc2NC(=O)c2sc3ccccc3c2Cl)CC1	none
COc1cc(OC)c(-c2c3cc(O)c(=O)cc-3oc3cc(O)c(O)cc23)cc1OC	Myeloid diff 2 active, CRFBP-R2 agonist 171.4, IDE cell activ 40.7 | Myeloid diff CP1 inactive | GFP autofluor 99.2
O=C(NCCCNC(=O)c1cccnc1)c1ccc(Cl)cc1	none
NNC(=O)c1ccc(COc2cccc3ccccc23)o1	Myeloid diff 2 active | Myeloid diff CP1 inactive | GFP autofluor inactive
CCOC(=O)C1=C(C)N=c2s/c(=C\c3ccc(O)c([N+](=O)[O-])c3)c(=O)n2C1c1ccccc1OC (stereo not given)	none
Nc1ccc(S(=O)(=O)Nc2nccc(/C=C/c3cccc([N+](=O)[O-])c3)n2)cc1	none (no result: IDE cell inh, IDE cell activ, TPT1 inh)
Cc1c(CCC(=O)NCC(=O)NCC(=O)O)c(=O)oc2cc3oc4c(c3cc12)CCCC4	IDE cell inh 24 | IDE cell inh cf inactive | HEK293 tox inactive
COc1cc(/C=C2\SC(=S)N(CCC(=O)Nc3ccccc3)C2=O)cc(OC)c1OC	none
Cc1cc(OCC(=O)Nc2ccc(Br)cc2)cc2c1C(=O)CC(C)(C)O2	IDE cell inh 17 (no result: IDE cell activ) | IDE cell inh cf inactive | HEK293 tox inactive
CCOC(=O)N1CCN(c2ccnc3cc(Cl)ccc23)CC1	IDE cell inh 37 | IDE cell inh cf 20 | HEK293 tox inactive
CN1CCN(C(c2ccc(Br)cc2)c2cc(Cl)c3cccnc3c2O)CC1 (stereo not given)	Myeloid diff 2 inconclusive
Cc1cccc(N=CC=C2OC(C)(C)C(C)(C)O2)c1	Myeloid diff 2 active | Myeloid diff CP1 inactive | GFP autofluor inactive
COc1cccc(/C=N\NC(=O)Cn2nnc3ccccc32)c1O	none (no result: IDE cell activ)
CC(=O)c1c(NC(=O)c2ccccc2)[nH]c(-c2ccccc2)nc1=S	Myeloid diff 2 active | Myeloid diff CP1 inactive | GFP autofluor 4.9
Cc1ccc(OCCn2c(C)nc3ccccc32)cc1	none | Myeloid diff CP1 inactive | GFP autofluor inactive
CN(C)CCN(C(=O)c1ccccc1Cl)c1nc2c(Cl)cccc2s1	Myeloid diff 2 active | Myeloid diff CP1 inactive | GFP autofluor inactive
COc1ccc(NC(=O)CN(C)C(=O)C(C)N2C(=O)c3ccccc3C2=O)cc1 (stereo not given)	none
COCCNCCCOc1ccc(C)cc1Br	none
COc1ccccc1C1(CCNS(=O)(=O)c2ccc(C)cc2)CCOC(C(C)C)C1 (stereo not given)	Myeloid diff 2 active | Myeloid diff CP1 inactive | GFP autofluor inactive
O=C(Cn1c(CO)nc2ccccc21)NCc1ccc2c(c1)OCO2	none
CC[N+]1(CC)CC2=Cc3c(ccc4ccccc34)CC2C1 (stereo not given)	Myeloid diff 2 active | Myeloid diff CP1 inactive | GFP autofluor inactive
